RAD52 anneal inh: blocks human RAD52 DNA annealing; AID 651710; actives 0.46% (n = 360,000); inhibition, % at 18.7 µM; recombinant RAD52 DNA annealing, FRET fluorescence;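 active = every replicate showing at least 50% inhibition; inconclusive = mean inhibition at least 50% but not in every replicate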
ERAP1 inh: blocks human ERAP1 aminopeptidase activity. recombinant ERAP1, Leu-AMC fluorescence, 60 min. inhibition, % at 10.7 µM. actives 0.15% (n = 340,000);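 active = mean replicate inhibition of at least 30%, or all replicates individually reaching that 30% level; inactive = mean below 30% and not every replicate reaching it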;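 also: 0% = neutral control wells and 100% = L-leucinethiol positive control wells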
Target sequence (Q9NZ08 whole entry, looked up): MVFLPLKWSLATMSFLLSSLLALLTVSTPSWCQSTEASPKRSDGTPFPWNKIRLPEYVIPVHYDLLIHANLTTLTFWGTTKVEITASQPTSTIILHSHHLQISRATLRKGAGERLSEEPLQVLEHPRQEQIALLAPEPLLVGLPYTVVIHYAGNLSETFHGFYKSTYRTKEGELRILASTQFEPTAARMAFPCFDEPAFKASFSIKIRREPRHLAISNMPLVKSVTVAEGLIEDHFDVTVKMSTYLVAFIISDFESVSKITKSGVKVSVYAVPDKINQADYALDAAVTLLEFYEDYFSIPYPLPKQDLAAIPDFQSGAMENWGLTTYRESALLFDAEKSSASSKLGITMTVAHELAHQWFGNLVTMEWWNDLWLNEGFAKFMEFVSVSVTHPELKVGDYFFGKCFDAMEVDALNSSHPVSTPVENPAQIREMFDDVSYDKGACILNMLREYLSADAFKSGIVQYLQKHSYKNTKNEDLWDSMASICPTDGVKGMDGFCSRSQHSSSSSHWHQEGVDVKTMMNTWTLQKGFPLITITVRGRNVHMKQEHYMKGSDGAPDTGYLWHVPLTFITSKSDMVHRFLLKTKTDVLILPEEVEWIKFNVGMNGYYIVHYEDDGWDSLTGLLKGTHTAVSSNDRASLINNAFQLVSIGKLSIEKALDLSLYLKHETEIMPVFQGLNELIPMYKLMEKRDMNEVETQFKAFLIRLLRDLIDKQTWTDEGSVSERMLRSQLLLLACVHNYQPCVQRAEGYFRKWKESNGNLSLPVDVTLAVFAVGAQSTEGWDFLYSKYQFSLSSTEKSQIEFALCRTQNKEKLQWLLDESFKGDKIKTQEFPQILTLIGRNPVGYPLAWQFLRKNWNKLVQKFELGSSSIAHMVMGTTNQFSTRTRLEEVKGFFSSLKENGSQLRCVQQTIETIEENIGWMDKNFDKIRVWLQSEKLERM
MLL AF4-AF9 inh: blocks AF4 peptide binding to human AF9 | P42568 | AlphaScreen, biotin-AF4 peptide binding to FLAG-AF9 | inhibition, % at 10 µM | actives 0.47% (n = 350,000);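 active = every replicate reaching a set inhibition limit, whatever the replicate mean, cut at about 25% in these data; inconclusive = mean inhibition reaches that limit but some replicates miss it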;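 also: 0% = plate neutral control median and 100% = total signal loss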
PGC1a acetyl inh: PGC1a acetylation modulation, inhibitor mode | U2OS PGC1a acetylation, AlphaScreen anti-acetyl-lysine; with virally co-expressed GCN5 acetyltransferase | inhibition, % at 15.6 µM | actives 0.17% (n = 350,000);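 active = every replicate shows inhibition of at least 40%; inconclusive = mean inhibition at least 40% but some replicate below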;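 also: 0% = neutral control wells and 100% = positive control wells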
RAD54 inh: blocks human RAD54 Holliday junction branch migration | actives 0.14% (n = 360,000) | FAM/BHQ fluorescence | inhibition, % at 10.4 µM | AID 602329 | Q92698;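 active = mean normalized replicate activity at least 40 and at least half of replicates scoring 40 or more; inconclusive = only one of the two criteria met; inactive = mean below 40 and under half of replicates reaching 40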;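 also: 0% = median of neutral control wells and 100% = median of positive control wells; inhibitors cause a drop in the FAM fluorescence signal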
GSIS activator: primary screen for activators of insulin secretion dependent on glucose, INS-1E cells, GLuc reporter luminescence; INS-1E GLuc reporter insulin secretion, 2-3 h; activation, % at 16.6 µM; actives 0.61% (n = 370,000); AID 743287;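 active = lowest replicate activation of at least 40%, so every replicate reaches that level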;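 also: 0% = median of neutral control wells and 100% = median of IBMX positive control wells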
DNA binder FP: DNA binding artifact in RAD52 counter-screen; AC50, µM; actives 8% (n = 1,000); Salmon sperm DNA/acridine orange FP displacement; shares compounds with RAD52 anneal inh;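 active = fitted half-maximal concentration for signal loss at or below twice the highest dose tested, in every separate run, actives reach about 64 µM in these data; inconclusive = runs disagree, or flat partial signal loss, or poor fit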
An asterisk follows results filed as active; i = inactive; u = inconclusive; x = not tested or not shown. Compounds with a hit are over-represented: about 1.4% of the library has one in this group of screens.

SMILES | RAD52 anneal inh | ERAP1 inh | MLL AF4-AF9 inh | PGC1a acetyl inh | RAD54 inh | GSIS activator | DNA binder FP
O=C(c1cccc(S(=O)(=O)N2CCCCC2)c1)N1CCN(c2ccccc2)CC1 | 3.3 | -3.5 | 2.2 | x | 0.4 | -2.9 | x
CCCCCc1ccc(OCCCC[n+]2cccc(C)c2)c(CCCCC)c1 | 76.3* | 12.8 | u | 9.1 | x | 174.1* | i
CCOC(=O)c1c2c(n(Cc3ccccc3)c1C)C(=O)C(=O)c1ccccc1-2 | -4.2 | -1.5 | 5.3 | x | x | -33.4 | x
CC(O)CSc1nc2c(c(=O)[nH]c(=O)n2C)n1Cc1ccccc1Cl (stereo not drawn) | -10.7 | 2.8 | -16.4 | -1.6 | -0.9 | 21.8 | x
COc1cccc(/C=C2/Sc3ccc(C(=O)NCCN4CCCC4)cc3NC2=O)c1 | 91.8* | 7.8 | 37.5* | -11.6 | 40.5 | 9.1 | i
C1CCCCCC(NCCN2CCNCC2)CCCCC1 | 64.0* | 12.4 | x | -28.1 | x | 84.2 | i
CN(C)CCNC(=O)c1cccc(-c2cnc3c(NC=O)cc(/C=C/c4ccccc4)cn23)c1 | 79.7* | 8.6 | 33.9* | -18.1 | 17.7 | 16.2 | i
Cc1ccc(NC(=O)C(=O)NCC2OCCc3ccccc32)cc1 (stereo not drawn) | -3.7 | 1.4 | -1.8 | x | 2.6 | 41.2 | x
O=C(Nc1cc(F)ccc1F)N1CC(=O)N2[C@H](CO)[C@@H](c3ccc(-c4ccc(F)cc4)cc3)[C@@H]2C1 | -24.2 | -0.5 | -1.2 | 9.9 | x | -10.3 | x
O=c1cc2c(nn1Cc1ccc(F)cc1)-c1ccccc1CC2 | 4.2 | 1.9 | 3.9 | x | x | 14.4 | x
OC(c1ccccc1)(c1ccccc1)C1CCN(CCCOc2ccccc2Cl)CC1 | 54.6* | -0.8 | 9.7 | x | x | -15.3 | i
COc1ccc(/C=C2\Sc3ccc(C(=O)NCCN4CCCCCC4)cc3N(C)C2=O)cc1 | 55.6* | -1.3 | 13.6 | -3.5 | 6.5 | 14.8 | i
C[C@H]1CCCCO[C@@H](CN(C)CC2CCCCC2)[C@@H](C)CN([C@@H](C)CO)C(=O)c2cc(NC(=O)Cc3ccccc3)ccc2O1 | 6.5 | 1.0 | -2.0 | 12.5 | 2.9 | -10.9 | x
C[C@@H]1CN([C@H](C)CO)C(=O)c2cc(NC(=O)C3CCCCC3)ccc2O[C@@H](C)CCCCO[C@@H]1CN(C)C(=O)c1ccncc1 | x | x | x | 28.7 | x | -8.8 | x
CCSc1ccc(-c2cc(NC=O)c3ncc(-c4cccc(C(=O)NCCN(C)C)c4)n3c2)cc1 | 65.8* | -5.8 | 42.9* | x | 9.8 | 25.6 | i
OC(CN1CCCC1)Cn1ccc2ccccc21 (stereo not drawn) | 62.1* | 2.6 | 21.8 | x | -0.5 | -11.7 | i
OC1CCCN(c2c3c(nc4cc(-c5cccc(Cl)c5)nn24)CCC3)C1 (stereo not drawn) | x | x | x | 8.6 | -1.1 | 14.4 | x
NCc1cc2c3c(c1)CCCN3CCC2 | 80.3* | 4.5 | 51.3* | x | 55.0* | 8.6 | u
CCOc1ccc(CCN2C(=S)N([C@@H](Cc3ccc(O)cc3)CN3CCC[C@@H]3CN3C(=S)NC[C@@H]3CC(C)C)C[C@@H]2Cc2ccc(O)cc2)cc1 | 66.6* | x | -4.6 | -16.1 | -8.4 | -2.3 | i
Cc1cc(N2CCCC2)nc2ccc(NC(=S)NCCCOC(C)C)cc12 | 57.6* | -5.0 | 9.7 | 1.3 | x | -1.5 | i
COc1cccc(C(=O)Nc2cccc(-c3ccc4nncn4n3)c2)c1OC | -3.1 | x | 7.0 | 1.7 | 14.1 | 29.0 | x
CC(C)c1ccc(CNc2nc(NCC3CC3)nc3ccsc23)cc1 | 71.1* | 4.3 | -0.2 | x | -2.7 | 13.6 | i
Cc1ccc(S(=O)(=O)Nc2ccc3c(c2)C(=O)N([C@H](C)CO)C[C@H](C)[C@H](CN(C)C(=O)c2ccncc2)OCCCC[C@H](C)O3)cc1 | x | x | x | -3.9 | 4.8 | 2.7 | x
C[C@@H]1CN([C@@H](C)CO)C(=O)c2cc(NC(=O)c3ccncc3)ccc2O[C@@H](C)CCCCO[C@@H]1CN(C)Cc1ccncc1 | -6.3 | 0.2 | -3.3 | u | -4.5 | 24.0 | x
CCn1cc(C(=O)NN)c(=O)c2cc(F)c(N3CCN(C)CC3)cc21 | 97.1* | 1.5 | 2.8 | x | 2.6 | 33.1 | i
SMILES | RAD52 anneal inh | ERAP1 inh | MLL AF4-AF9 inh | PGC1a acetyl inh | RAD54 inh | GSIS activator | DNA binder FP
O=C(NCC1CCCCC1)C1(CC2CC(c3ccc(Cl)cc3)=NO2)CCNCC1 (stereo not drawn) | 66.9* | 0.8 | 9.0 | -15.9 | 11.0 | x | i
CC(C)N1CCc2c(sc(NC(=O)c3ccco3)c2C(N)=O)C1 | -39.7 | 0.0 | 0.1 | -6.5 | 30.5 | 30.1 | x
CN(C)CCCNc1ccc(-c2n[nH]c(=O)c3ccccc23)cc1[N+](=O)[O-] | 66.4* | 3.0 | 10.0 | 15.3 | 27.7 | x | i
C[C@@H]1CCCCO[C@@H](CN(C)S(=O)(=O)c2ccccc2)[C@H](C)CN([C@@H](C)CO)C(=O)c2cc(NC(=O)c3ccncc3)ccc2O1 | -4.5 | -1.3 | 1.5 | -2.4 | -4.1 | -13.3 | x
Nc1ccc2nc(-c3ccc(Cl)cc3)[nH]c2c1 | 50.9* | 5.0 | u | -14.6 | 7.3 | x | i
CCCCCc1ccc(OCCCC[n+]2ccc(C)cc2)c(CCCCC)c1 | 65.6* | 11.1 | u | 1.8 | x | 109.4* | i
O=C(Nc1nc2ccccc2n1CCOc1ccc(Cl)cc1)c1ccco1 | -18.3 | 0.3 | -5.8 | x | 8.7 | x | x
O=C1CNC[C@H]2[C@H](c3ccc(C#CC4CCCC4)cc3)[C@H](CO)N12 | 5.0 | 0.3 | 1.7 | -1.9 | x | 4.9 | x
c1cncc(Nc2c3ccccc3nc3ccccc23)c1 | 59.1* | 4.2 | -12.9 | 1.0 | 78.1* | 0.7 | i
COc1ccc(S(=O)(=O)N2C[C@@H](O)COC[C@@H]3O[C@H](CC(=O)NCCN4CCCCC4)CC[C@H]32)cc1 | x | x | x | -6.5 | 0.7 | 18.2 | x
O=[N+]([O-])c1ccccc1S(=O)(=O)Nc1cccc(-c2ccc(N3CCOCC3)nn2)c1 | -12.1 | 0.4 | 0.0 | 4.8 | -14.0 | 28.9 | x
COCCNC(=O)C[C@@H]1CC[C@H]2[C@H](COc3ccc(NC(=O)C4CCCC4)cc3C(=O)N2C)O1 | 6.0 | 2.5 | -2.2 | 2.3 | 9.5 | 1.2 | x
FC(F)(F)CN1CC2C(c3ccc(Br)cc3)C(C1)N2CC(F)(F)F (stereo not drawn) | x | x | x | x | x | -21.7 | x
Fc1ccc2c(c1)Sc1ccc(Cl)cc1CC2N1CCN(CCC2OCCO2)CC1 (stereo not drawn) | 81.2* | x | 16.0 | x | x | 18.5 | i
CC(=O)Nc1cc(-c2cccc(C(=O)NCCN(C)C)c2)cn2c(-c3cccc(C(F)(F)F)c3)cnc12 | 85.9* | 8.2 | 25.8* | -16.3 | 43.0 | 169.8* | i
CC(C)(C)NCC(O)CON=C1c2ccccc2-c2ccccc21 (stereo not drawn) | 55.1* | 2.7 | 14.3 | x | x | 3.4 | i

Source: PubChem
